Data on 21 compounds can be found in PubChem BioAssay (EPA / NIEHS).

In general, AC50 refers to the concentration giving half of the maximal activity seen.

The target of assay [1] is Paired box protein Pax-6 (Homo sapiens) (UniProt P26367). In words: ATG_Pax6_CIS: Attagene CIS-FACTORIAL HepG2 Assay for human Paired Box 6 (PAX6) (AID 2282956). Conditions: HepG2 CIS-FACTORIAL PAX6 reporter transcription, RNA readout; actives raise or lower the signal. The essentials: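 Readout: reporter transcript fluorescence after RT-PCR and capillary electrophoresis. Cells: HepG2, transiently transfected with cis-regulated MRTUs. Exposure 24 h. Gain or loss of signal fitted bidirectionally relative to DMSO.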
Chain of Paired box protein Pax-6 (Homo sapiens) (P26367 whole entry, looked up): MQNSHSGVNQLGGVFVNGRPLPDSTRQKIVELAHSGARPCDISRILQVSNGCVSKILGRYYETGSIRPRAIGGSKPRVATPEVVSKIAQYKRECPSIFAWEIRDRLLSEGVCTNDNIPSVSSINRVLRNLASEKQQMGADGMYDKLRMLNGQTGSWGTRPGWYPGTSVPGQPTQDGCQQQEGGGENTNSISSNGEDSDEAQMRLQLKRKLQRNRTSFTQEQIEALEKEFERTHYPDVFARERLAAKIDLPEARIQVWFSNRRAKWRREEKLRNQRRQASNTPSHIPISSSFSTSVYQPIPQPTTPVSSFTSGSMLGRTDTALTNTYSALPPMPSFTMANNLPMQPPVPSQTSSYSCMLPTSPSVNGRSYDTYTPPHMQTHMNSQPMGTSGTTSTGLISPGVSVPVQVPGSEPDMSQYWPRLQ

Assay [2] in a line: ATG_PXRE_CIS: Attagene CIS-FACTORIAL HepG2 Assay for human Pregnane X Receptor Element (PXRE) (AID 2282957). To be noted: HepG2 Attagene CIS-FACTORIAL PXRE reporter, mRNA; actives raise or lower the signal. The essentials: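 Using HepG2 transfected with multiple reporter transcription units, endogenous factor-driven transcription was scored as reporter mRNA after 24 h exposure.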

A short description of assay [3]: ATG_PPRE_CIS: Attagene CIS-FACTORIAL HepG2 Assay for human Peroxisome Proliferator-activated Response Element (PPRE) (AID 2282958). Conditions: HepG2 PPRE cis-element reporter, Attagene transcription factor profiling; actives raise or lower the signal. The essentials:
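Endogenous PPRE-driven transcription is measured in HepG2 cells carrying transfected multi-reporter constructs. Reporter transcripts are quantified by RT-PCR, HpaI digestion and capillary electrophoresis 24 h after dosing. DMSO baseline, bidirectional fit.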

Assay [4] can be described thus: ATG_RORE_CIS: Attagene CIS-FACTORIAL HepG2 Assay for human RAR-related Orphan Receptor Element (RORE) (AID 2282959). To be noted: HepG2 Attagene cis-factorial RORE reporter, mRNA; actives raise or lower the signal. A digest of the protocol:
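RORE reporter transcripts reflecting endogenous factor activity were read after 24 h compound exposure of transfected HepG2 cells, using reverse transcription, PCR, fluorescent labelling and capillary electrophoresis sizing. Gain or loss fitted against DMSO.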

Assay [5] is described as follows: ATG_Sox_CIS: Attagene CIS-FACTORIAL HepG2 Assay for human SRY-box transcription factor (SOX) (AID 2282960). Conditions: HepG2 Attagene cis-factorial SOX reporter, mRNA; actives raise or lower the signal. The essentials:
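Reporter transcripts, measured by RT-PCR and capillary electrophoresis of labelled fragments, report endogenous SOX transcription factor activity. Transiently transfected human HepG2 cells receive chemical for 24 h; changes in either direction are fitted relative to DMSO.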

Assay [6] concerns the target Transcription factor Sp1 (Homo sapiens) (UniProt P08047). In words: ATG_Sp1_CIS: Attagene CIS-FACTORIAL HepG2 Assay for human Specificity Protein 1 (Sp1) (AID 2282961). Conditions: HepG2 Sp1 cis-reporter transcription, actives raise or lower the signal. A digest of the protocol: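 Read-out is reporter transcript level, measured by RT-PCR and fluorescent capillary electrophoresis after 24 h chemical treatment. System: transiently transfected HepG2 cells reporting endogenous transcription factor activity; gain or loss fitted against DMSO baseline.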

Assay [7] in a line: ATG_SREBP_CIS: Attagene CIS-FACTORIAL HepG2 Assay for human Sterol Regulatory Element Binding (SREBP) (AID 2282962). Conditions: HepG2 Attagene cis-factorial SREBP reporter, mRNA; actives raise or lower the signal. The essentials: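 Readout: fluorescent reporter-transcript peaks resolved by capillary electrophoresis after RT-PCR. Cells were human HepG2 carrying transfected cis-promoter reporter constructs, dosed for 24 h. Gain or loss of signal was fitted against DMSO controls.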

Assay [8] has as its target Signal transducer and activator of transcription 3 (Homo sapiens) (UniProt P40763). In words: ATG_STAT3_CIS: Attagene CIS-FACTORIAL HepG2 Assay for human Signal Transducer and Activator of Transcription 3 (STAT3) (AID 2282963). Conditions: HepG2, Attagene cis-factorial STAT3 reporter transcription; actives raise or lower the signal. A digest of the protocol: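 Readout is reporter transcript quantified by RT-PCR and capillary electrophoresis, with 6-FAM primer extension and HpaI digestion. Total RNA is taken 24 h after dosing transiently transfected HepG2 carrying cis-regulated reporter units. Bidirectional fit against DMSO.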

The nature of assay [9]: ATG_TA_CIS: Attagene CIS-FACTORIAL HepG2 Assay for human TA Basal Promoter (AID 2282964). To be noted: HepG2 Attagene CIS-factorial TA basal promoter reporter; actives raise or lower the signal. A digest of the protocol:
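Background internal-marker endpoint from a 52-component HepG2 cis-reporter panel. Cells treated 24 h; reporter transcripts quantified via RT-PCR and CE fluorescence against DMSO baseline.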

Assay [10] can be described thus: ATG_TCF_b_cat_CIS: Attagene CIS-FACTORIAL HepG2 Assay for human T-Cell-Factor with beta-catenin (TCF/b-cat) (AID 2282965). To be noted: HepG2 TCF/beta-catenin cis-reporter transcription, actives raise or lower the signal. A digest of the protocol:
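Measured: reporter mRNA in HepG2 transiently transfected with cis-promoter reporter units, 24 h after chemical addition. Fitting was bidirectional, DMSO as negative control.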

Structures are written as SMILES. The source made the active and inactive calls. Rule for the calls: active = hit-call score of the fitted dose curve at least 0.9, where 1 is the maximum; inactive = score below 0.9.

Chain of Transcription factor Sp1 (Homo sapiens) (P08047 whole entry, looked up): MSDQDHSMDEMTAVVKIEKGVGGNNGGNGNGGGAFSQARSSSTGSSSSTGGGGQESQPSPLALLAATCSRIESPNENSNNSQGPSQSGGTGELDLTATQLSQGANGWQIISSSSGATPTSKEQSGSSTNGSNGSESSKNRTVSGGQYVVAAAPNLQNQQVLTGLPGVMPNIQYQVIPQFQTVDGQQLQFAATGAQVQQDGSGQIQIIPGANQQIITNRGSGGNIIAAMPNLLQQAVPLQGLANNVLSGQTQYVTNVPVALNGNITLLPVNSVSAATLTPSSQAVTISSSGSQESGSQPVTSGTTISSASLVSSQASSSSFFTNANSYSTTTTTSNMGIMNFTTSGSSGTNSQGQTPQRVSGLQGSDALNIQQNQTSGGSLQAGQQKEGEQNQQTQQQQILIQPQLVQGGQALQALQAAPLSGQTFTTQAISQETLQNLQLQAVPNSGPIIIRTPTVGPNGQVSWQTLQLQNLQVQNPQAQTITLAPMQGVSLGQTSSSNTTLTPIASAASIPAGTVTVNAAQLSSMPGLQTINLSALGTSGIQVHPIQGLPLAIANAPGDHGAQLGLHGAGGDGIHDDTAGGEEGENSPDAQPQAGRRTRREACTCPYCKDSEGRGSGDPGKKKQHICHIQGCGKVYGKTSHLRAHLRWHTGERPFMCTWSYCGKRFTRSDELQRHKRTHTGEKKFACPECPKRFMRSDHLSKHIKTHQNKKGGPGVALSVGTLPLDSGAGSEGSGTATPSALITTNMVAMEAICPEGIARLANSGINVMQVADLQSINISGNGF
Chain of Signal transducer and activator of transcription 3 (Homo sapiens) (P40763 whole entry, looked up): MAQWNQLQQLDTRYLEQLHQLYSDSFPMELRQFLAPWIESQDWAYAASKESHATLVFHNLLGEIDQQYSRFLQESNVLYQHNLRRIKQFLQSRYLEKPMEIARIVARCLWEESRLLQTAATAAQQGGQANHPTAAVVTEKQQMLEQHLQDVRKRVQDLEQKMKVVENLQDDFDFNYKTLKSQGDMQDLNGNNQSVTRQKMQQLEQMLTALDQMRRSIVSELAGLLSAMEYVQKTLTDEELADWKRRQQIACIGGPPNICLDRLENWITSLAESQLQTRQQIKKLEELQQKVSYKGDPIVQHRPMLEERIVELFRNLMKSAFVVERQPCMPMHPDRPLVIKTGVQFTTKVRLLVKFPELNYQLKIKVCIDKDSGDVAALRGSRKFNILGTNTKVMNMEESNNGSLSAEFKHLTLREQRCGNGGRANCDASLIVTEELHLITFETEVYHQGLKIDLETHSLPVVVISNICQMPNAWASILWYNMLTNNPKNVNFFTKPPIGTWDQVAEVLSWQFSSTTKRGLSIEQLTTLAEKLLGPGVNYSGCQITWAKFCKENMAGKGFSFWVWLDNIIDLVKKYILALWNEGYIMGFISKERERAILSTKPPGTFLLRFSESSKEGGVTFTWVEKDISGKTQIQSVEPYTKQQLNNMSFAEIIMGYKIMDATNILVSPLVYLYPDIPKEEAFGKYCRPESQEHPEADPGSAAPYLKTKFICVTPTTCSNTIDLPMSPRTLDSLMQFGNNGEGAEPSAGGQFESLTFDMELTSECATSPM

`Cc1ccccc1C=O`: the compound was called inactive in assay [1], in assay [3], in assay [4], in assay [5], in [6] and in [7]. Moreover, the compound was classed as inactive in assay [8], in assay [9] and in assay [10]. Also, the AC50 in [2] is 38.2 µM (active).
With `O=C(OCc1ccccc1)C(=O)OCc1ccccc1`, the outcome in assay [1], in assay [2], in assay [3], in [4], in assay [5] and in [6] was inactive. Further, the outcome in assay [7], in [8], in [9] and in [10] was inactive.
Regarding `CCC(C)CCCC(C)(C)O` (stereo not given), the outcome in assay [1], in assay [2], in assay [3], in assay [4], in assay [5] and in [6] was inactive. Besides, the call in assay [7], in assay [8], in assay [9] and in [10] was inactive.
Regarding `CC(C)C(C)(C)C(C)(C)C(C)(C)S`, the call in assay [1], in assay [3], in assay [4], in assay [5], in assay [6] and in assay [7] was inactive. In addition, the compound was classed as inactive in [8], in assay [9] and in [10]. Besides, in assay [2], the AC50 is 4.43 µM (active).
As to `OC1C(O)C(O)C(O)C(O)C1O` (stereo not given), the call in [1], in [2], in [3], in assay [4], in [5] and in assay [6] was inactive. In addition, the call in [7], in assay [8], in [9] and in assay [10] was inactive.
With `CO[Si](CCCn1c(=O)n(CCC[Si](OC)(OC)OC)c(=O)n(CCC[Si](OC)(OC)OC)c1=O)(OC)OC`, the compound was called inactive in [1], in assay [3], in assay [4], in [5], in assay [6] and in assay [7]. The outcome in [8], in assay [9] and in assay [10] was inactive. Besides, the half-maximal activity concentration (AC50) in assay [2] is 28.6 µM (active).
With `COc1cc2ncnc(Nc3cccc(Cl)c3)c2cc1OC`, the values for the AC50 in assay [1], in [9] and in assay [10] were 25 µM (active), 9.84 µM (active) and 6.77 µM (active), respectively. Besides, the outcome in [2], in assay [3], in [4], in assay [5], in [6] and in [7] was inactive. The outcome in [8] was inactive.
Turning to `CCCCC/C=C/C=C/C=O`, the AC50 in assay [1] is 100 µM (active); in assay [2], 26.6 µM (active). Moreover, the call in [3], in [4], in assay [5], in assay [6], in assay [7] and in [8] was inactive. For the same compound, the outcome in assay [9] and in [10] was inactive.
Regarding `O=C(O)CN(CCN(CC(=O)O)CC(=O)O)CCN(CC(=O)O)CC(=O)O`, the result in assay [1], in [2], in [3], in [4], in [5] and in [6] was inactive. Also, the call in [7], in assay [8], in assay [9] and in assay [10] was inactive.
Regarding `O=C(O)CCSCCC(=O)O`, the compound was called inactive in assay [1], in [3], in [4], in assay [5], in [6] and in assay [7]. Besides, the compound was called inactive in assay [8], in assay [9] and in assay [10]. In addition, the AC50 in assay [2] was 54.3 µM (active).
Take `CC(C)c1cccc(O)c1`: the call in [1], in [3], in assay [4], in assay [5], in assay [6] and in [7] was inactive. Moreover, the call in [8], in [9] and in assay [10] was inactive. In addition, in assay [2], the AC50 was 28.4 µM (active).
Consider `O=C[C@@H](O)[C@H](O)[C@H](O)CO`, for which the outcome in assay [1], in [2], in [3], in [4], in assay [5] and in [6] was inactive. The compound was called inactive in assay [7], in assay [8], in assay [9] and in assay [10].
Consider `COc1ccnc(CS(=O)c2nc3cc(OC(F)F)ccc3[nH]2)c1OC` (stereo not given), for which the result in [1], in [3], in assay [4], in assay [5], in [6] and in assay [7] was inactive. Further, the call in assay [8], in assay [9] and in assay [10] was inactive. The AC50 in assay [2] was 8.07 µM (active).
For the compound `CC(C)OP(=O)(CP(=O)(OC(C)C)OC(C)C)OC(C)C`, the compound was classed as inactive in [1], in assay [3], in [4], in [5], in assay [6] and in assay [7]. In addition, the compound was called inactive in [8], in assay [9] and in assay [10]. Moreover, in assay [2], the AC50 is 7.59 µM (active).
On to `CCC(=O)OCc1ccccc1`, for which the compound was classed as inactive in assay [1], in [2], in assay [3], in [4], in assay [5] and in assay [6]. For the same compound, the compound was called inactive in assay [7], in assay [8], in assay [9] and in [10].
On to `Cc1ccc2n[nH]nc2c1`, for which the compound was called inactive in assay [1], in assay [2], in assay [3], in assay [4], in assay [5] and in assay [6]. Moreover, the compound was classed as inactive in assay [7], in assay [8], in assay [9] and in [10].
Consider `C=CC(C)(CCC=C(C)C)OC=O` (stereo not given), for which the call in assay [1], in assay [3], in [4], in [5], in [6] and in assay [7] was inactive. In addition, the call in assay [8], in [9] and in [10] was inactive. Moreover, the AC50 in [2] was 24.8 µM (active).
As for `CC(=O)[C@H]1CC[C@H]2[C@@H]3CC=C4C[C@@H](O)CC[C@]4(C)[C@H]3CC[C@]12C`, the compound was called inactive in assay [1], in assay [3], in assay [4], in assay [5], in [6] and in [7]. Further, the result in assay [8] and in assay [9] was inactive. The AC50 in assay [2] is 3.37 µM (active); in assay [10] it was 52.8 µM (active).
Take `CN(C)CCOCCN(C)C`: the outcome in assay [1], in assay [2], in assay [3], in [4], in assay [5] and in [6] was inactive. Also, the outcome in assay [7], in assay [8], in [9] and in assay [10] was inactive.
For the compound `CCC/C=C/C=O`, the call in assay [1], in assay [3], in [4], in assay [5], in [6] and in [7] was inactive. The result in [8], in [9] and in [10] was inactive. Also, the AC50 in assay [2] is 11.2 µM (active).
Consider `CCCCCCCCCC=O`, for which the call in assay [1], in assay [2], in assay [4], in [5], in [6] and in [7] was inactive. Further, the call in [8], in [9] and in [10] was inactive. In addition, the AC50 in [3] was 46.1 µM (active).
